MITF TRPM1 HTS – increases MITF-driven TRPM1 promoter luciferase signal; SK-MEL-5 TRPM1-promoter luciferase, 24 h; % of positive control, neutral wells = 0; activation, % at 12.5 µM; actives 0.75% (n = 300,000); AID 588334;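 active = mean activation of at least 80% with every replicate also reaching 80%; inconclusive = mean reaches 80% but some replicate falls short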
AHR act – activates the human aryl hydrocarbon receptor | AHR-responsive luciferase reporter cells, luminescence | activation, % at 5 µM | actives 2.5% (n = 320,000); in the data active = activation above about 47%
Target sequence (P35869 whole entry, looked up): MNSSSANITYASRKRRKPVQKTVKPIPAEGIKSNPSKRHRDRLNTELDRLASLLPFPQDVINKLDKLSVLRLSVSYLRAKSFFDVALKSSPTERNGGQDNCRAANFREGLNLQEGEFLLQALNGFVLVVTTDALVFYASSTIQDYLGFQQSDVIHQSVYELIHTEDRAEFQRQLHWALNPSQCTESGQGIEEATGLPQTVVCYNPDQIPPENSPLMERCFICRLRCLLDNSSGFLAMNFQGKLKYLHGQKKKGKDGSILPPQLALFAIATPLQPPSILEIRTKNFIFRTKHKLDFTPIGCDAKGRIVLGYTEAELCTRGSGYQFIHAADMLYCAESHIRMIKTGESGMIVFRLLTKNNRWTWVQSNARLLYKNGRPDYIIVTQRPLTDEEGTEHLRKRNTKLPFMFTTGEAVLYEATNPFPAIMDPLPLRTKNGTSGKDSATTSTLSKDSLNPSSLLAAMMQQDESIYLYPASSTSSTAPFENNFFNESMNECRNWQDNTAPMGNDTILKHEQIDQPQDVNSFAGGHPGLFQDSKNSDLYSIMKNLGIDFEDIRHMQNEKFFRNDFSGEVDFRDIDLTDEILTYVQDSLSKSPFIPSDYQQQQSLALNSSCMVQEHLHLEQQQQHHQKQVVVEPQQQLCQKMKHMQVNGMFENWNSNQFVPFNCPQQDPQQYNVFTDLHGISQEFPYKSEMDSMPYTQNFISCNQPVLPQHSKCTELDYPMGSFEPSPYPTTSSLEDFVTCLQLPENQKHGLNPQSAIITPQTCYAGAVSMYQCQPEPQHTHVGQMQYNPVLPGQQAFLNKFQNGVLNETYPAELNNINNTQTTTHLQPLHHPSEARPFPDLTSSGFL
FXN GAA850 act – activators of GAA850 frataxin (FXN) promoter | HEK293 lucGAA850 FXN promoter luciferase reporter, 24 h; percent of 10 µM SAHA response | actives 0.56% (n = 360,000) | activation, % at 6 µM | AID 540364;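 active = activation above the average of all compounds screened plus 3 SD, cutoff fixed separately per campaign, cut at about 7.5% in these data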
Wnt bcat act – activators of Wnt/beta-catenin signaling; Wnt/beta-catenin reporter cell assay, activator, plate reader; activation, % at 9.35 µM; actives 1.2% (n = 300,000); AID 743398; in the data active = activation above about 30%, passing the limit was not always enough; inconclusive = no clear call, values can overlap the other calls
esBAF inh – inhibitors of esBAF chromatin remodeling in mouse ES cells | AID 602393 | reporter increase, % at 12.5 µM | Bmi1-luciferase knock-in reporter, 24 h; 100% = twice the neutral-well signal | actives 2% (n = 350,000); in the data active = activation above about 40%; inconclusive = no clear call, values can overlap the other calls;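 also: a rise in the Bmi1 reporter signal indicates esBAF inhibition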
Hits are given with their value; i = inactive; ? = inconclusive; nt = no result shown. A selection: hits, their analogues and other compounds. The true share with any hit is near 4.2%.

SMILES	MITF TRPM1 HTS	AHR act	FXN GAA850 act	Wnt bcat act	esBAF inh
CC(=O)N(C)C[C@@H]1Oc2cc(/C=C/c3ccccc3)ccc2S(=O)(=O)N([C@@H](C)CO)C[C@H]1C	nt	nt	nt	nt	i
CC(C)NC(=O)N(C)C[C@H]1Oc2cc(C#CCN(C)C)ccc2S(=O)(=O)N([C@@H](C)CO)C[C@H]1C	nt	nt	nt	nt	i
COc1ccc(NC(=O)Nc2ccc3c(c2)C(=O)N([C@@H](C)CO)C[C@@H](C)[C@@H](CN(C)S(=O)(=O)c2ccc(F)cc2)OCCCC[C@@H](C)O3)cc1	nt	nt	nt	nt	i
Nc1ccccc1C(=O)N=Nc1[nH]c(N)c2ccccc12	i	61.2	i	i	nt
Fc1cccc(Nc2ncnc3c2cnn3-c2ccccc2)c1	i	i	i	i	56.7
CC(=O)Nc1ccc(SCc2ncc(-c3ccccc3)o2)cc1	i	i	i	i	55.2
COc1ccc2[nH]c(-c3cccc(F)c3)cc(=O)c2c1	i	58.2	i	i	i
O=C(Nc1cccc(-c2ccc(N3CCOCC3)nn2)c1)c1ccc([N+](=O)[O-])cc1	98.9	i	i	31.5	52.1
Cc1cccc(NC(=O)CSCC(=O)Nc2ccccc2N2CCCCC2)c1	i	i	i	i	nt
O=C(CCS(=O)(=O)c1ccccc1)N(CCCN1CCOCC1)c1nc2c(F)cccc2s1	i	i	i	i	i
Cc1cc(C)c2c(N)c(C(=O)Nc3cccc(C)c3C)sc2n1	i	67.8	i	i	i
O=C(Nc1ccc(Br)cc1)Nc1ccccc1Cl	82.3	i	i	30.6	?
Cc1ccc2c(c1)sc1nc(=O)n(-c3ccccc3)c(=O)n12	i	i	i	55	nt
N#Cc1ccc(NC(=O)c2nc(-c3ccccc3)n(-c3ccccc3)n2)cc1	i	i	i	nt	nt
C[C@H]1CN([C@@H](C)CO)C(=O)c2cccc(NC(=O)C3CCOCC3)c2O[C@@H]1CN(C)Cc1ccc(-c2ccccc2)cc1	nt	nt	nt	nt	i
CCC(=O)Nc1ccc2c(c1)OC[C@H](C)N(C(=O)Cc1ccccn1)C[C@H](C)[C@H](OC)CN(C)C2=O	nt	nt	nt	nt	i
CCCCC(=O)Nc1ccc(C(=O)NNC(=O)c2ccc(C)c(Br)c2)cc1	i	i	i	i	nt
COc1ccccc1C(=O)N1C[C@@H]2[C@H](c3ccccc31)[C@@H](CO)N2C(=O)Nc1ccccc1	nt	nt	nt	nt	i
COc1c2c(nc3occc13)C(CC=C(C)C)(OC)C(O)CC2 (configuration not stated)	i	65.2	i	i	i
C1=C(c2cn(-c3nc4ccccc4s3)nn2)CCCC1	nt	nt	nt	i	nt
O=C(C[C@H]1CC[C@H]2[C@@H](COC[C@@H](O)CN2C(=O)c2ccccc2F)O1)NCc1ccc(Cl)c(Cl)c1	nt	nt	nt	nt	i
Clc1ccc(CSc2nc3ccncc3[nH]2)cc1	i	i	i	37	i
CC(C)(C)S(=O)(=O)c1cnc(-c2ccc(Cl)cc2)nc1N	?	i	i	39	nt
C[C@@H]1CN([C@H](C)CO)C(=O)c2cccc(NC(=O)Nc3ccc4c(c3)OCO4)c2O[C@H]1CN(C)S(=O)(=O)c1cccs1	nt	nt	nt	nt	47
Cc1cc(C(=O)CSc2ncccn2)c(C)n1-c1cccc(F)c1	i	i	i	82.5	nt
SMILES	MITF TRPM1 HTS	AHR act	FXN GAA850 act	Wnt bcat act	esBAF inh
c1ccc2c(c1)CCc1c(-c3ccncc3)n[nH]c1-2	i	i	i	44.1	i
O=C(c1ccco1)N1CCC(c2ccccc2)C1 (configuration not stated)	?	i	i	nt	54
Cc1cc(C)c(C#N)c(OCC(=O)c2ccccc2)n1	i	51.5	i	i	i
CCc1ccc(C(=O)COC(=O)c2cccc(N3C(=O)c4c(C)nc5ccccc5c4C3=O)c2)cc1	i	i	i	48	i
Cn1ccsc1=NC(=O)c1ccccc1OC(F)F	i	71.3	i	i	i
CC1(C)Cc2nc3sc4c(NCCO)ncnc4c3cc2CS1	i	i	i	i	i
Cc1ccc(Nc2nc(-c3ccncc3)cs2)cc1	88	nt	i	43	nt
CCN(CC)CCNC(=O)c1cc2c(-c3ccc(Cl)cc3)nn(C)c2s1	i	52.9	i	i	i
C/C(=N\Nc1ccc(F)cc1F)c1ccc(N2CCOCC2)cc1	i	i	i	i	nt
CS(=O)(=O)c1ccccc1-c1csc(N2CCC(C(N)=O)CC2)n1	nt	i	nt	i	nt
COCC(=O)N(C)C[C@@H]1Oc2cc(C#CCC(C)C)ccc2S(=O)(=O)N([C@H](C)CO)C[C@H]1C	nt	nt	nt	nt	i
O=[N+]([O-])c1cccc(-c2ccc(/C=N/NC(=S)Nc3ccccc3)o2)c1	i	65	i	nt	i
CCCCc1nc2cc(C(=O)N3CCCC(COC)C3)ccc2o1 (configuration not stated)	i	i	i	i	63
C[C@@H]1CN([C@@H](C)CO)C(=O)c2cc(-c3ccccc3)cnc2O[C@@H]1CN(C)C(=O)c1ccccc1F	nt	nt	nt	nt	i
O=[N+]([O-])c1ccc(NN=Cc2cccc(O)c2)nc1	i	nt	i	i	i
CN1C(=O)/C(=C/c2ccccc2OCc2cccc(F)c2)N(C)C1=S	nt	50.4	i	nt	i
COCC#Cc1cnc2c(c1)C(=O)N([C@@H](C)CO)C[C@H](C)[C@@H](CN(C)Cc1ccccc1F)O2	nt	nt	nt	nt	i
Nc1c(Cl)cc(C2=NCCn3c2c2ccc(C(F)(F)F)cc2[n+]3[O-])cc1Cl	i	54.5	i	i	i
C[C@@H]1CN([C@H](C)CO)C(=O)c2cccc(NC(=O)Nc3ccc4c(c3)OCO4)c2O[C@H]1CN(C)Cc1ccc(Cl)c(Cl)c1	nt	nt	nt	nt	i
O=C(C[C@H]1C=C[C@H](NC(=O)NC2CCCCC2)[C@@H](CO)O1)NCc1ccccc1	nt	nt	nt	nt	i
Cc1ccc2c(c1)c(C)c(C)n2CC(O)Cn1nnc2ccccc21 (configuration not stated)	nt	i	i	?	63
COc1ccc(CN(C)C[C@H]2OCCCC[C@H](C)Oc3ccc(NC(=O)c4ccccc4)cc3C(=O)N([C@H](C)CO)C[C@H]2C)cc1	nt	nt	nt	nt	i
Cc1c(C)n(CCc2ccccc2)c2ncnc(NCCO)c12	138	i	i	i	76
Cc1ccc(NC(=O)Nc2ccc3c(c2)C(=O)N(C)[C@@H]2CC[C@H](CC(=O)O)O[C@H]2CO3)cc1	nt	nt	nt	nt	i
COc1ccc(-c2nc3ccc(N4CCN(C)CC4)cc3c(=O)[nH]2)cc1	i	56.4	i	i	nt
SMILES	MITF TRPM1 HTS	AHR act	FXN GAA850 act	Wnt bcat act	esBAF inh
Cc1cc(C)cc(OCc2nc(-c3cccnc3)no2)c1	i	i	i	i	nt
CO[C@H]1CN(C)C(=O)c2ccc(NC(C)=O)cc2OC[C@@H](C)N(CCc2ccccc2)C[C@H]1C	nt	nt	nt	nt	i
Nc1c(C(=O)Nc2ccc(F)cc2)sc2nc(-c3ccco3)ccc12	i	72.2	i	i	nt
COc1ccc(-c2c(-c3ccccc3OC)sc3ccccc23)cc1F	nt	nt	nt	i	nt
c1cncc(-c2nc3c(ccc4ccccc43)[nH]2)c1	i	127.1	i	i	52.2
Cc1cc(C(=O)C(=O)O)c(C)n1-c1ccc(Cl)cc1	i	i	i	i	i
Cn1c(COc2ccc(C(=O)O)cc2)nc2ccccc21	i	i	i	i	i
CCN(CC)c1ccc(/C=C2\SC(N)=NC2=O)cc1	i	nt	i	i	48.7
CO[C@@H]1CN(C)C(=O)c2cc(NS(=O)(=O)c3ccccc3)ccc2OC[C@H](C)N(Cc2ccccn2)C[C@@H]1C	nt	nt	nt	nt	i
O=C(Nc1ccccc1O)c1ccc([N+](=O)[O-])cc1	i	70.3	i	i	i
CC(Cc1ccccc1)NC(=O)c1cc2ccccc2o1 (configuration not stated)	i	i	i	i	82.1
CCCOC(=O)Nc1nc2ccccc2o1	i	i	i	36.9	i

Assay outcomes deposited in PubChem by several laboratories.
